Laboratory results: publication PMC4336329 (PLoS ONE, 2015)
Hit rate of the full screen: of about 310,000 compounds, about 14,000 (4.5%) showed an effect of 50% or more. Effects have a minus sign here. This excerpt belongs to a sample that is enriched for strong results.

What follows are compounds tested against human ether-à-go-go-related gene (hERG) potassium channel (human, UniProt Q12809) (assay: primary screen, population patch clamp on CHO cells stably expressing hERG; higher = less effect of the substance).
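Note: peak tail current of the secondary pulse compared with the same well before compound.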

Chain of human ether-à-go-go-related gene (hERG) potassium channel (Q12809 whole entry, looked up): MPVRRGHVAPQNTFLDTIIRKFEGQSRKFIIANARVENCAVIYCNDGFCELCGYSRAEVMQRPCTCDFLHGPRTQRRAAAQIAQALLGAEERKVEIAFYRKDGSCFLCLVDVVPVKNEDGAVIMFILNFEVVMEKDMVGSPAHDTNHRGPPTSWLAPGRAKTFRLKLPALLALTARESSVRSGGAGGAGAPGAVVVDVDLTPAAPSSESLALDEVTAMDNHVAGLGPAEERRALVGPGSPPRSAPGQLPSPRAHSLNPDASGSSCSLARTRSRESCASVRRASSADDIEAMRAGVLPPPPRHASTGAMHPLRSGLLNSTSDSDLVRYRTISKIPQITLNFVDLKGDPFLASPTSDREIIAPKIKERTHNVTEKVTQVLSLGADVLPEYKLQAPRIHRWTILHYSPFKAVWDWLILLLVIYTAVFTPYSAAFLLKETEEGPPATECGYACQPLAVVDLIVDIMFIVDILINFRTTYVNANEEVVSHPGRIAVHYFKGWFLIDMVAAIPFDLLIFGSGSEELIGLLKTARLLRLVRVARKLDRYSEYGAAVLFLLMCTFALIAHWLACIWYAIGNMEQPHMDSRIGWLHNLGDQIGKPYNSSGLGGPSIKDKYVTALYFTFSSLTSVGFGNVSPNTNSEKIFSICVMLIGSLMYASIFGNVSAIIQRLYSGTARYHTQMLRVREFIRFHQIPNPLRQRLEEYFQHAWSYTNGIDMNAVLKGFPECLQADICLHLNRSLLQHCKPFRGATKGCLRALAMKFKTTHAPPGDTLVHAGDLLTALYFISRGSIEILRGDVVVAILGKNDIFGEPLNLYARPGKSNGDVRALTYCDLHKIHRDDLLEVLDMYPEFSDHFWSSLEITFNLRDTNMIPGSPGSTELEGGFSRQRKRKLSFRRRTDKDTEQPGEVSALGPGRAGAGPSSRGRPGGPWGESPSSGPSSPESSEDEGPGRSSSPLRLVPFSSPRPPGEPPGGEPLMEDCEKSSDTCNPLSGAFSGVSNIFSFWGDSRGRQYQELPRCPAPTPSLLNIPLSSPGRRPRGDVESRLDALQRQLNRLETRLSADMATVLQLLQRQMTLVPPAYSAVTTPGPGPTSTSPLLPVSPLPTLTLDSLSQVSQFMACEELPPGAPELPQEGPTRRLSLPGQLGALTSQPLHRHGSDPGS

Row | Structure (SMILES) | hERG current change (%, negative = inhibition) at 10uM [%]
1 | O=S(=O)(Nc1nc2ccccc2s1)c1ccc(Br)s1 | -5.3
2 | COc1ccccc1N(CC(=O)NCCSCc1ccccc1)S(C)(=O)=O | 4.03
3 | CC(C)C[C@@H](CO)N1CCN(CCc2ccccc2)CCC1=O | -23
4 | COn1c(=O)c(=O)n(OC)c2ccccc21 | -3.45
5 | CC1CCN(S(=O)(=O)c2ccc(NC(=O)CN3CCCCCC3)cc2)CC1 | -31.2
6 | OC(C#Cc1ccccn1)c1cccs1 (centres unmarked) | 3.9
7 | CCOC(=O)C(=O)N(Nc1ccccc1C)c1ccccc1C | -14.3
8 | O=C(COC(=O)C1CCN(C(=O)c2ccc(Cl)cc2)CC1)Nc1ccccc1F | -56.9
9 | O=C(O)CC1NC(=O)N(c2ccc(Cl)cc2)C1=O (centres unmarked) | 19.5
10 | O=C(N/N=C/C=C/c1ccccc1)c1cccc(Br)c1 | 5.3
11 | C=CCc1cccc2cc(C(=O)N3CCN(c4ccccn4)CC3)c(=O)oc12 | -38.9
12 | CCn1c(SCC(=O)Nc2cc(C)on2)nc2c(c1=O)SC(C)C2 (centres unmarked) | -4.2
13 | O=C(CN1CCC(n2nnc3ccccc32)CC1)Nc1ccc2c(c1)CCC2 | -39.3
14 | COc1cc2c(cc1OC)C(=O)Cc1ccc3c(c1CN(C)CC2)OCO3 | -54.1
15 | COc1ccc(-c2cnnn2-c2ccc(NC(=O)/C=C/c3ccc(OC)c(OC)c3)cc2)cc1 | -5.92
16 | Cc1ccc(Nc2nc(N)nc(CN3CCN(C(=O)c4ccco4)CC3)n2)cc1Cl | -74
17 | Cc1cc(C)c2cc(C#N)c(NCCOC(=O)c3ccccc3C)nc2c1 | -54.8
18 | COc1ccccc1S(=O)(=O)Cc1ccc(C(=O)NCCN2CCCC2)o1 | -8.12
19 | C=CCNC(=O)C(=O)Nc1ccc2c(c1)N(S(=O)(=O)c1cccs1)CCC2 | -14.7
20 | CCCCCOC(=O)c1ccc(N2C(=O)C3C4C=CC(C4)C3C2=O)cc1 (centres unmarked) | -6.84
21 | Cc1ccc(S(=O)(=O)N(C)c2ccc(OCC(=O)N3CCCC(C(F)(F)F)C3)cc2)cc1 (centres unmarked) | -39.9
22 | CSCC[C@H](NC(=O)OC(C)(C)C)c1nnc(SCc2ccc(F)cc2)o1 | -46.2

Row | Structure (SMILES) | hERG current change (%, negative = inhibition) at 10uM [%]
23 | CC(=O)Nc1ccc(S(=O)(=O)N2CCN(c3ncccn3)CC2)cc1 | 6.13
24 | COc1ccc(OC)c(COC(=O)c2cc([N+](=O)[O-])ccc2N2CCOCC2)c1 | -18
25 | CC(=O)c1ccc(S(=O)(=O)NCCc2cn3ccc(C)cc3n2)cc1 | -29.9
26 | Cc1ncc2c(c1OC(=O)c1ccc([N+](=O)[O-])cc1)COC(C)(C)OC2 | -65.8
27 | CC(Oc1ccc(F)cc1)C(=O)Nc1cc(S(=O)(=O)N2CCOCC2)ccc1N1CCCC1 (centres unmarked) | 13.7
28 | CCOc1ccc(C(=O)N2CCCN(C(=O)c3ccc(OCC)cc3)CC2)cc1 | -71.8
29 | O=C(CN1CCOCC1)NCCc1ccccc1 | 16.4
30 | O=[N+]([O-])c1ccc(OCCn2cnc3ccccc32)cc1 | -68.1
31 | COC(=O)c1cc(O)cc(OC)c1C(=O)c1c(O)cc(C)cc1O | 4.87
32 | CCCCCCn1c(C(C)NC(=O)c2ccco2)nc2ccccc21 (centres unmarked) | -59.9
33 | C/C(=N\NC(N)=S)C1(C)CCCCC1 | 9.27
34 | C=C(C)Cn1c(N(CCO)Cc2ccccc2)nc2c1c(=O)[nH]c(=O)n2C | -2.53
35 | COc1cc(/C=C2/SC(=S)NC2=O)ccc1OS(=O)(=O)c1ccc(C)cc1 | 39.8
36 | CCN(CC)S(=O)(=O)c1ccc(-c2nnc(SCc3nnc(-c4ccc(C)cc4)o3)o2)cc1 | 8.8
37 | N#Cc1ccc(-c2ccc(OCC(O)CN3CCOCC3)cc2)cc1 (centres unmarked) | -18.4
38 | Cc1cc(=O)oc2cc(OC(C)C(=O)NC3CCN(Cc4ccccc4)CC3)ccc12 (centres unmarked) | -79.2
39 | COc1ccc(C(CC(=O)NCCN2CCOCC2)NS(=O)(=O)c2ccc(C)cc2)cc1 (centres unmarked) | 5.28
40 | O=C(c1cccc(C(=O)N2CCN(Cc3ccccc3)CC2)c1)N1CCN(Cc2ccccc2)CC1 | -17.2
41 | CCCN(Cc1cc2ccc(C)cc2[nH]c1=O)S(=O)(=O)c1ccccc1 | 6.34
42 | Cc1ccc(Cl)cc1NC(=O)COC(=O)C1CC1 | -5.31
43 | COc1ccc(Cn2c(=O)[nH]c3cc(C(=O)NC4CCCC4)ccc3c2=O)cc1 | 15.1
44 | Cc1ccc(C2=NS(=O)(=O)N(C)C(C(=O)NCc3ccccc3)=C2)cc1 | -0.52

Row | Structure (SMILES) | hERG current change (%, negative = inhibition) at 10uM [%]
45 | O=C(C#Cc1ccccc1)Nc1ccc(F)cc1 | 10.1
46 | CC1CCN(CCCCOc2ccccc2[N+](=O)[O-])CC1.O=C(O)C(=O)O | -26.3
47 | CC1CN(CC(O)COc2ccccc2C(C)(C)C)CC(C)O1.Cl (centres unmarked) | -10.1
48 | CCN1CCN(CC(O)COCc2cc(OC)c(OC)c(OC)c2)CC1.Cl (centres unmarked) | 22.2
49 | CCn1ccnc1CN(C)C(=O)C1CCC(=O)N(CCc2cccc(F)c2)C1 (centres unmarked) | -50.7
50 | O=C(Nc1cccc(Cl)c1N1CCOCC1)c1ccco1 | -8.08
51 | COc1ccc(-c2nnc(Nc3ccc(OC)c(C(=O)N4CCCCC4)c3)c3ccccc23)cc1 | -39.3
52 | CC1=NN(c2ccccc2)C(=O)/C1=C/c1c(O)n(-c2ccc(F)cc2)[nH]c1=O | 46
53 | O=C(N1CCN(c2ccc(F)cc2)CC1)C12CC3CC(CC(C3)C1)C2 | 5.05
54 | O=C(c1cc2c(s1)-c1ccccc1OC2)N1CCCC1 | -4.69
55 | O=C1CC[C@@H](CN(Cc2ccccc2)Cc2cn[nH]c2-c2cc3ccccc3o2)N1 | -6.77
56 | Cc1ccc(Cl)c(OCCN2CCCC(C)C2)c1.O=C(O)C(=O)O (centres unmarked) | -41.8
57 | Cc1ccccc1C(O)(Cc1ccccc1)C1CN2CCC1CC2.Cl (centres unmarked) | -55.2
58 | Cc1ccc(OCC(=O)NCCO)c(Br)c1 | 14.3
59 | O=C(NCCC1CCCCN1S(=O)(=O)c1ccccc1)C(=O)Nc1ccccc1 (centres unmarked) | -12.3
60 | Cc1ccc(C)c(Cn2nnc3c(=O)[nH]c(C4CCCN(C(=O)c5ccco5)C4)nc32)c1 (centres unmarked) | -38.3
61 | Cc1ccc(-n2c(C)c3c(C)nnc(C)c3c2C)cc1C | -34
62 | CCCCCCCCN1[C@@H](CC(=O)O)c2cc(F)ccc2S1(=O)=O | 7.81
63 | O=C(NCC1CCCO1)c1cccs1 (centres unmarked) | 4.89
64 | O=C(Cc1cn(Cc2cccc(Cl)c2)c2ccccc12)N1CCCC1 | -50
65 | CC1(C)CC(CC(=O)O)(c2ccc(F)cc2)CCO1 (centres unmarked) | 3.33
66 | OCC1(Cc2ccc(Cl)cc2)CCN(CCCc2ccccc2)CC1 | -83.9

Row | Structure (SMILES) | hERG current change (%, negative = inhibition) at 10uM [%]
67 | COc1ccc(CCN(C)C2CCCN(S(=O)(=O)C(C)C)C2)cc1OC (centres unmarked) | -20.2
68 | Cc1ccc(C)c(S(=O)(=O)Nc2cc(SCC(=O)O)c(O)c3ccccc23)c1 | 5.34
69 | O=C(NCCCN1CCOCC1)c1ccc([N+](=O)[O-])cc1[N+](=O)[O-] | 10.5
70 | COc1ccc(CCN(C)C(=O)C2CCCN(Cc3ccc(OC)c(OC)c3)C2)cc1OC.O=C(O)C(=O)O (centres unmarked) | -3.31
71 | C/C(=N\N1CCCCC1)c1c(O)[nH]c(=O)[nH]c1=O | -11
72 | Cc1ccc(NC(=O)c2ccc(C)c(S(=O)(=O)N3CCOCC3)c2)nc1 | -6.9
73 | CCN(CC)CCOC(=O)c1c(C)oc2ccc(OC)cc12.Cl | -36.6
74 | COc1ccc(-c2nn(C)c(=O)c3ccccc23)cc1NC(=O)Cn1nc(-c2ccccc2)c2ccccc2c1=O | 5.06
75 | CCOP(=O)(O)c1cccc(OCCOCCOc2cccc(P(=O)(O)OCC)c2)c1 | 4.45
76 | O=C(CCN1CCN(CCO)CC1)Nc1cccc(Br)c1 | -19
77 | Cc1cccc(NC(=S)NC2CC3CCCC(C2)N3Cc2cccs2)c1 (centres unmarked) | -35.9
78 | COc1ccc(S(=O)(=O)N2CCOCC2)cc1NC(=O)COc1ccccc1OC | 22.3
79 | COC(=O)c1ccc(OC)cc1OCC(=O)N1CCN(c2ccc(F)cc2)CC1 | -33
80 | COc1ccc(-c2nc(C#N)c(N3CCC(C(N)=O)CC3)o2)cc1OC | -10.3
81 | C=CCn1c(SCC(=O)N(CC)C2CCS(=O)(=O)C2)nc2ccccc2c1=O (centres unmarked) | -79.2
82 | O=C(c1ccc(N2CCCCC2)c([N+](=O)[O-])c1)N1CCN(c2ccccn2)CC1 | -66.8
83 | CCOC(=O)N1CCC(N2CCCC(C(=O)c3ccccc3OC)C2)CC1 (centres unmarked) | -67.7
84 | Cc1ccc(CN2CCN(Cc3nc4ccccc4nc3C)CC2CCO)cc1 (centres unmarked) | -69.7
85 | C/C(=N/NC(=O)CSc1nc2ccccc2s1)c1ccncc1 | -24
86 | Br.COc1ccc(-c2csc(CCN3N=C(C)CC3=O)n2)cc1 | 12.7
